{"source": "the supplement of paper PMC11732987", "about": "“Enantioselective OTUD7B fragment discovery through chemoproteomics screening and high-throughput optimisation” (Communications Chemistry, 2025)", "assay_in_all_cases": "log2 ratio of Biotin-Ahx-Ub-VS probe labelling (fragment/DMSO); higher = less target engagement (more negative = stronger competition), active = hit call of the paper (q ≤ 0.05, log2 ratio ≤ -1)", "conditions_in_all_cases": "compound concentration: 200 uM; treatment time: 3 h", "key": {"ALG13": {"biological_target": "T1, ALG13 (UniProt Q9NP73)", "T1 sequence (whole entry)": "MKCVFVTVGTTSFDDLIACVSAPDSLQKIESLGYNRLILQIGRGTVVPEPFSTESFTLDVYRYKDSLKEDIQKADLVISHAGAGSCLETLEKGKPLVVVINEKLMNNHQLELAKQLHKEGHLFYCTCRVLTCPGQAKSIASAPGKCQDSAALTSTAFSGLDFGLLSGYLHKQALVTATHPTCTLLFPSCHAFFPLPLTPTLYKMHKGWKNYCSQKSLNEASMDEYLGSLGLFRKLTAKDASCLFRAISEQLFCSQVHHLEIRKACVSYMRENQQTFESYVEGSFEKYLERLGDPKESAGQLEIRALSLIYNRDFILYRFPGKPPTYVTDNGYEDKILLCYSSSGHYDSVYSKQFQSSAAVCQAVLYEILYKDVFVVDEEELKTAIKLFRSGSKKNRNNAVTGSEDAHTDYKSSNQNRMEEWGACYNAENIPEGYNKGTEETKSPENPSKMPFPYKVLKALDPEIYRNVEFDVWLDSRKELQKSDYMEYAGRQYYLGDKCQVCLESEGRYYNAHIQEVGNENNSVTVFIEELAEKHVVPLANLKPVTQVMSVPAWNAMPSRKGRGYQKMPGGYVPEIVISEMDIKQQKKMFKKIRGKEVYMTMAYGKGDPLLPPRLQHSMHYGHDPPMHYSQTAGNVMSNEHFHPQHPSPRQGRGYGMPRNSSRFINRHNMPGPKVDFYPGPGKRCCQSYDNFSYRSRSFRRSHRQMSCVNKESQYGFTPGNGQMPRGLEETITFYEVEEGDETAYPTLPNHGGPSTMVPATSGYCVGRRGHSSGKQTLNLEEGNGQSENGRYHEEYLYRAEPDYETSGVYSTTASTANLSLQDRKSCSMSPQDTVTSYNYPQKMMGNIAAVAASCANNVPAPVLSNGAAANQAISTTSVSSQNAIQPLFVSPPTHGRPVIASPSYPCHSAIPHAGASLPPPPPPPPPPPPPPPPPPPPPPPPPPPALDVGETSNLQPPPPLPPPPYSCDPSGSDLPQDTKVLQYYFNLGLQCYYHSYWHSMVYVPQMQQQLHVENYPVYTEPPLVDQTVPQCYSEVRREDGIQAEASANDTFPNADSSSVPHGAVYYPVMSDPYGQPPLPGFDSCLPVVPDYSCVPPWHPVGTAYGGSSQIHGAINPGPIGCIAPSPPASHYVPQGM", "summary_of_the_method": "(§1)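 Labelling with Biotin-Ahx-Ub-VS (0.5 µM final, 1 h) followed a 3 h triplicate treatment of HEK293T lysate (495 µg per sample, Tris/CHAPS/IGEPAL buffer with protease inhibitors) with fragment at 200 µM or vehicle. Labelled DUBs were NeutrAvidin-enriched, digested with LysC and trypsin, and run by diaPASEF LC-MS/MS. The values, average log2 fragment/vehicle ratios by unpaired t-test, come from global-median-normalised Spectronaut label-free quantities. Proteins with ≥2 unique peptides were used.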"}, "ATXN3": {"biological_target": "ATXN3 (UniProt P54252)", "sequence (P54252 whole entry)": "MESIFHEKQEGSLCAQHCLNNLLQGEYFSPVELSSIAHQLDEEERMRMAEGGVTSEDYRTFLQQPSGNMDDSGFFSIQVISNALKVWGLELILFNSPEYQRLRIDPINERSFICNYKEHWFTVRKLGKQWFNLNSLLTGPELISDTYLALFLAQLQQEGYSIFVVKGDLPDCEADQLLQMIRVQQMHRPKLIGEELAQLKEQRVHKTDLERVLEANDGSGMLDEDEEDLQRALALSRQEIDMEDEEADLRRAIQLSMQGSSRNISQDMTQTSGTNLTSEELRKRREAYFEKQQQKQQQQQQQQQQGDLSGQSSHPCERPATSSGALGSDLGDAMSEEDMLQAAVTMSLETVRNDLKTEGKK", "summary_of_the_method": "as §1"}, "BAP1": {"biological_target": "T2, BAP1 (UniProt Q92560)", "T2 sequence (whole entry)": "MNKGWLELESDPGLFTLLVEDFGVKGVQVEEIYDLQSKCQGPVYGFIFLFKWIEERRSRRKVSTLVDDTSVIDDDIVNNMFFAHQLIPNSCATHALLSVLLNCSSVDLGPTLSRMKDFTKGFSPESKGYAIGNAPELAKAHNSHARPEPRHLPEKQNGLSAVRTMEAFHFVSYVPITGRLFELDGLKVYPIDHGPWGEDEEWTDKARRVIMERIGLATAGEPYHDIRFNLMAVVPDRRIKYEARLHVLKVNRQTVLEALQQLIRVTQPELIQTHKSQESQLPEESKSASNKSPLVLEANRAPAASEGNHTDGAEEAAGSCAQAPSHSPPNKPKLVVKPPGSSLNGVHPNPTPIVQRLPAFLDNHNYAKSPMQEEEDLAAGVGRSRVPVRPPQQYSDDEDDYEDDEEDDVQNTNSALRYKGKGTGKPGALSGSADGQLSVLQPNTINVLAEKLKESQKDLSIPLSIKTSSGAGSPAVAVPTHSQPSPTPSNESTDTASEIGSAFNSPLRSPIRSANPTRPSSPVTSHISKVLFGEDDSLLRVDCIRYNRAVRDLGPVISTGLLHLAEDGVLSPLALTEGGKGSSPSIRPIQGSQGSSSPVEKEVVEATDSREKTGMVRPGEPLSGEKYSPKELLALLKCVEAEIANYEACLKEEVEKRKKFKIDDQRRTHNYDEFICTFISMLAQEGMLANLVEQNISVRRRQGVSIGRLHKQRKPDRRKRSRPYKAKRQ", "summary_of_the_method": "as §1"}, "EIF3F": {"biological_target": "EIF3F (UniProt O00303)", "sequence (O00303 whole entry)": "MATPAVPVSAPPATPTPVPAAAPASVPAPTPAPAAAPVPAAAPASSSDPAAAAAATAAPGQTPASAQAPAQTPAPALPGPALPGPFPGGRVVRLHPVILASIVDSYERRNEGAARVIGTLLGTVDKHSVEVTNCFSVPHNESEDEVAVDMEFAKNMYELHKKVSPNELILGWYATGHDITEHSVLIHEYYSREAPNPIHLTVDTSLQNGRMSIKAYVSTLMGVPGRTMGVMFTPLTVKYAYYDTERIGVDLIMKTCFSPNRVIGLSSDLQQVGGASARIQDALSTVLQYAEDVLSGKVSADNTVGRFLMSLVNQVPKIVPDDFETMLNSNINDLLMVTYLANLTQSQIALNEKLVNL", "summary_of_the_method": "as §1"}, "EIF3H": {"biological_target": "EIF3H (UniProt O15372)", "sequence (O15372 whole entry)": "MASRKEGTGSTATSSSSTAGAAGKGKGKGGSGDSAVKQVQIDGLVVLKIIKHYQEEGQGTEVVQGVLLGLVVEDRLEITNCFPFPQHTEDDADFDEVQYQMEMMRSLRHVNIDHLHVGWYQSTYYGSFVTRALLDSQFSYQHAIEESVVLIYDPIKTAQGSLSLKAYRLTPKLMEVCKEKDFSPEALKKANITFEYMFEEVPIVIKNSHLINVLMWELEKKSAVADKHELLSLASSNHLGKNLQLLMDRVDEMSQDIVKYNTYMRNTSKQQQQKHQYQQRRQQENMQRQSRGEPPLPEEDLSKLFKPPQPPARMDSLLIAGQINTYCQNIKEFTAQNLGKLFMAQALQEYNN", "summary_of_the_method": "as §1"}, "FAM105A": {"biological_target": "T3, FAM105A (UniProt Q9NUU6)", "T3 sequence (whole entry)": "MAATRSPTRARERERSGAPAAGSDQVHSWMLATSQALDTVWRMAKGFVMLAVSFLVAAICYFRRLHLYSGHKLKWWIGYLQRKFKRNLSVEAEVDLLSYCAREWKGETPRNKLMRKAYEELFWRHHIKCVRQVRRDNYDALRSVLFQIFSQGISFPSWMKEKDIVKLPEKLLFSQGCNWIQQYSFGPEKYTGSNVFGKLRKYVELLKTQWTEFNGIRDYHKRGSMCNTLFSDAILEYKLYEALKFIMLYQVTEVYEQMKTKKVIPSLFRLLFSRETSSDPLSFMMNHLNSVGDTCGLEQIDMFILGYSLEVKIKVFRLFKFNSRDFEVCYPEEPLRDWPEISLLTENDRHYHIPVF", "summary_of_the_method": "as §1"}, "OTUB1": {"biological_target": "OTUB1 (UniProt Q96FW1)", "sequence (Q96FW1 whole entry)": "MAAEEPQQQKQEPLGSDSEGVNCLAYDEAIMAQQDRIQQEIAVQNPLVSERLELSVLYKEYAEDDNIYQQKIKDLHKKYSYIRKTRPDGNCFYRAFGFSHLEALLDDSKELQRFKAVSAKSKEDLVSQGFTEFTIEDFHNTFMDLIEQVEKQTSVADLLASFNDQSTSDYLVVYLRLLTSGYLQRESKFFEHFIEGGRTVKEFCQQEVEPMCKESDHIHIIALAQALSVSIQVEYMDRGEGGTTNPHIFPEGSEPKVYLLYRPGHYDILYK", "summary_of_the_method": "as §1"}, "OTUD4": {"biological_target": "T4, OTUD4 (UniProt Q01804)", "T4 sequence (whole entry)": "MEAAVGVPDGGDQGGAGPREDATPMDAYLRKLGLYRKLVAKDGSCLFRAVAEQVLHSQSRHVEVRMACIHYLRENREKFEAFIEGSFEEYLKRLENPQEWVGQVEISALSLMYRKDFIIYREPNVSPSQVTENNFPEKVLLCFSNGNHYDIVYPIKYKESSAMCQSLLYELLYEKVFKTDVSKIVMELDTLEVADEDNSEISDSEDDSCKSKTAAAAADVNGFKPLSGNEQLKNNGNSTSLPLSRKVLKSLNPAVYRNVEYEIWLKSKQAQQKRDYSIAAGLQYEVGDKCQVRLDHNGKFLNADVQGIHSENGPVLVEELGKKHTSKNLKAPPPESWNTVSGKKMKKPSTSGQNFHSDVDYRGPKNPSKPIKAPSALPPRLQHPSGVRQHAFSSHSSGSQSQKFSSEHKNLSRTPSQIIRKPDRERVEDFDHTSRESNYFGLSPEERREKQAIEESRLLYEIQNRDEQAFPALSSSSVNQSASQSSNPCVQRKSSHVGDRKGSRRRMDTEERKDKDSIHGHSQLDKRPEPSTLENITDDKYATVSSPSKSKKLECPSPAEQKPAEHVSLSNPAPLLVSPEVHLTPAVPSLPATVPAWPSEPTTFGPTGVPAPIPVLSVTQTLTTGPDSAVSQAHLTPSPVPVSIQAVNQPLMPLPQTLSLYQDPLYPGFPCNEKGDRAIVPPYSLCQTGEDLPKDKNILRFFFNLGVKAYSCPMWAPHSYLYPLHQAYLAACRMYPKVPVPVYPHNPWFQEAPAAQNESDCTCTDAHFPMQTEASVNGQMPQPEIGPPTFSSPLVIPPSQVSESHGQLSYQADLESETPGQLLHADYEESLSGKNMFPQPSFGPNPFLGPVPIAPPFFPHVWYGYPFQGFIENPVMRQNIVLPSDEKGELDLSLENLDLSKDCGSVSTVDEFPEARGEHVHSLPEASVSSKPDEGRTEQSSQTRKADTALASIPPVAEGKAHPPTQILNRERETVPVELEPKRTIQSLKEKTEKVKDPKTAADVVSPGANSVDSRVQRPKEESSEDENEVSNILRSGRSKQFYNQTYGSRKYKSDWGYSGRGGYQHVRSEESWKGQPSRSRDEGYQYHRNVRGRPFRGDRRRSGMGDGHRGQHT", "summary_of_the_method": "as §1"}, "OTUD5": {"biological_target": "T5, OTUD5 (UniProt Q96G74)", "T5 sequence (whole entry)": "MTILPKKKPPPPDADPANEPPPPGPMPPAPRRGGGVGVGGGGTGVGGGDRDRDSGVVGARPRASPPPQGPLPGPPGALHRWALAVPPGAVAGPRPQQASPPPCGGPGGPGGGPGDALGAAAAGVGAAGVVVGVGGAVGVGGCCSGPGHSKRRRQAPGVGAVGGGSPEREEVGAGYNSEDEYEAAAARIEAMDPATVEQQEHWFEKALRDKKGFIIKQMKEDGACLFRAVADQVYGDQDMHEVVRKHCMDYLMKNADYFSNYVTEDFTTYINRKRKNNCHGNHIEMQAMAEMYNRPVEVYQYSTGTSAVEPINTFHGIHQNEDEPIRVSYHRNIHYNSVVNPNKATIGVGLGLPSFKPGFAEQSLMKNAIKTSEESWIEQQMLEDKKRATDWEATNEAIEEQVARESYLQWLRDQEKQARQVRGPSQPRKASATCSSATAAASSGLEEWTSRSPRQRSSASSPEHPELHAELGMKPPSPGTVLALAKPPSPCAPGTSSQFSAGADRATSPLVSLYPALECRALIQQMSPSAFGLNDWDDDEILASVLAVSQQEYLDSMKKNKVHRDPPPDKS", "summary_of_the_method": "as §1"}}, "note": "A number with no mark means an inactive call."}
{"smiles": "Cl.O=C(CCl)NCCc1ncc(F)cc1F", "values": [{"measurement": "log2 ratio of Biotin-Ahx-Ub-VS probe labelling", "setting": "ALG13", "value": 0.103}, {"measurement": "log2 ratio of Biotin-Ahx-Ub-VS probe labelling", "setting": "ATXN3", "value": -0.404}, {"measurement": "log2 ratio of Biotin-Ahx-Ub-VS probe labelling", "setting": "BAP1", "value": "-1.21 (active)"}, {"measurement": "log2 ratio of Biotin-Ahx-Ub-VS probe labelling", "setting": "EIF3F", "value": -0.289}, {"measurement": "log2 ratio of Biotin-Ahx-Ub-VS probe labelling", "setting": "EIF3H", "value": 0.21}, {"measurement": "log2 ratio of Biotin-Ahx-Ub-VS probe labelling", "setting": "FAM105A", "value": 0.131}, {"measurement": "log2 ratio of Biotin-Ahx-Ub-VS probe labelling", "setting": "OTUB1", "value": -0.111}, {"measurement": "log2 ratio of Biotin-Ahx-Ub-VS probe labelling", "setting": "OTUD4", "value": -0.506}, {"measurement": "log2 ratio of Biotin-Ahx-Ub-VS probe labelling", "setting": "OTUD5", "value": -0.474}]}
